Results taken from PubChem BioAssay.
Several values for one entry are separate records, joined by “and”; a condition that tells them apart may be missing. Equal entries are not always repeated. Activity calls are given as the source filed them.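 Rule for the calls, unless noted: active = compounds whose cell count with miR-34 switched on is under 0.7 times the count with it off; inactive = the rest.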

Tests used:
[1] = viability loss with induced miR-34 in A549 – imaging, A549 dox-inducible miR-34, nuclei and caspase counts, primary screen (AID 1347080); conditions: A549 miR-34 inducible, Hoechst nuclei count, 48 h; note: test concentration not given here
[2] = MELAS cybrid and Rieske KO viability enhancers – cell-based, MELAS cybrids, Rieske KO mouse fibroblasts, CellTiter-Glo, primary screen (AID 1508586;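 active = mean z-score across replicates of 1.96 or higher in either the MELAS or the Rieske mutant cell line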;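 note: test concentration not given here; z relative to plate mean and SD of compound and empty wells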); conditions: low glucose
[3] = galactose survival enhancers in mitochondrial complex I cybrids – cell-based, galactose medium, ATP luminescence, primary screen (AID 1645843;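 active = z-score of at least 1.8 in each of two replicates, scored against plate mean and spread of sample wells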;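 note: positive z means more ATP and so rescue of galactose-driven cybrid death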); conditions: complex I mutant cybrid cells, 72 h, stronger effect = higher value
[4] = stronger effect = lower value, cell number ratio, induced over uninduced
[5] = measured here: relative caspase fold change +Dox/-Dox
[6] = measured here: total cells with miR-34 induction, stronger effect = lower value
[7] = measured here: total cells without miR-34 induction
[8] = MELAS cybrid survival, CellTiter-Glo 48 h, stronger effect = higher value
[9] = Rieske KO mouse fibroblast survival, CellTiter-Glo 72 h

| SMILES | fold change [1, 4] | fold change [1, 5] | cell count [1, 6] | cell count [1, 7] | z-score [2, 8] | z-score [2, 9] | z-score [3] |
| --- | --- | --- | --- | --- | --- | --- | --- |
| Nc1nc(NC(Cn2ccnc2)c2ccccc2)c2cn[nH]c2n1 (stereo unspecified) | 0.958 (inactive) | 1.04 | 9810 | 10200 | -0.353 (inactive) | -0.318 | -0.495 (inactive) |
| CC(C)(O)c1ccccc1CCC(SCC1(CC(=O)O)CC1)c1cccc(C=Cc2ccc3ccc(Cl)cc3n2)c1 (stereo unspecified) | 0.925 (inactive) and 0.834 (inactive) | 1.67 and 2.27 | 8950 and 7950 | 9680 and 9540 | -0.195 (inactive) | -0.136 | 0.25 (inactive) |
| O=C(c1ccnc(Cl)c1)N1CCc2[nH]nc(C3CCC3)c2C1 | 0.923 (inactive) | 0.638 | 9170 | 9930 | -0.36 (inactive) | 0.475 | -0.4 (inactive) |
| Cn1nc(NC(=O)Cn2ccc(-c3ccco3)n2)c2ccccc21 | 0.861 (inactive) | 2.39 | 7120 | 8270 | 1.07 (inactive) | 0.074 | 0.205 (inactive) |
| O=C(Nc1ccc(I)cc1)NC1CCCCC1 | 0.864 (inactive) | 0.498 | 7960 | 9220 | 0.185 (inactive) | -0.338 | 1.05 (inactive) |
| COc1cccc2ccc(-c3nnc4ccccn34)nc12 | 0.871 (inactive) | 1.83 | 7320 | 8400 | -0.646 (inactive) | 0.957 | -0.595 (inactive) |
| CC(C)n1ncc(NC(=O)Cn2ccc(-c3ccc(C(F)(F)F)cc3)n2)n1 | 0.965 (inactive) | 1.03 | 5250 | 5440 | 1.15 (inactive) | -0.0246 | 0.42 (inactive) |
| O=C1CN(c2ncnc3nc[nH]c23)CCN1CCc1ccccc1 | 0.93 (inactive) | 1.88 | 8450 | 9080 | -0.834 (inactive) | -0.816 | -0.58 (inactive) |
